From PMC7862700, “An all-to-all approach to the identification of sequence-specific readers for epigenetic DNA modifications on cytosine”

Legend:
Experiment in all cases: DAPPL (digital affinity profiling via proximity ligation, sequencing); 10 mM Tris-HCl pH 7.5, 50 mM NaCl, 1 mM DTT, 4% glycerol, room temperature, 30 min; GST-TFs on glutathione beads, 16-mer random dsDNA library, 0.1% formaldehyde crosslink after washing; high values mean tight binding
Settings in all cases: protein: recombinant; tags: N-terminal GST; dsDNA, one strand shown
FLI1 = biological target: T1, FLI1 (Homo sapiens, UniProt Q01543 1-452)
T1 sequence: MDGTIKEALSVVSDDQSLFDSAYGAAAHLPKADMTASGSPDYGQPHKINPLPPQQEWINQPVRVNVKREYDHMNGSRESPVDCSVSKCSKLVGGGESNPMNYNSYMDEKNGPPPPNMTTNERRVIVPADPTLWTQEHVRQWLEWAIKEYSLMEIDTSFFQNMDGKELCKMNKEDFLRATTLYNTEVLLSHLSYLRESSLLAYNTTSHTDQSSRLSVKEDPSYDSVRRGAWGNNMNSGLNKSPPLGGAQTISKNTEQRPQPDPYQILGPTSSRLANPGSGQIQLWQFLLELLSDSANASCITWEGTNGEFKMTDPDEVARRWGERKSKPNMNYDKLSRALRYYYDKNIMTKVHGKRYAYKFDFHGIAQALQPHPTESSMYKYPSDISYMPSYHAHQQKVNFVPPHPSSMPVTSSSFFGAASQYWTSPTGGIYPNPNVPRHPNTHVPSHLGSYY
Procedure, shortened: (§1)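 Binding signal is each hexamer's read frequency for a factor divided by its frequency in the tag-only sample. The factors were GST-fused human transcription factors from yeast, captured on glutathione beads, DNA-barcoded and pooled with that sample. Pools were incubated with 200 nmole of a random double-stranded 16-mer DNA library in Tris/NaCl/DTT/glycerol buffer at room temperature for 30 min, then washed, crosslinked with 0.1% formaldehyde, proximity-ligated with BsaI/T4 ligase (1 h, 37 °C), PCR-amplified and sequenced on an Illumina NextSeq500.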

ELK1 = biological target: T2, ELK1 (Homo sapiens, UniProt P19419 1-428)
T2 sequence: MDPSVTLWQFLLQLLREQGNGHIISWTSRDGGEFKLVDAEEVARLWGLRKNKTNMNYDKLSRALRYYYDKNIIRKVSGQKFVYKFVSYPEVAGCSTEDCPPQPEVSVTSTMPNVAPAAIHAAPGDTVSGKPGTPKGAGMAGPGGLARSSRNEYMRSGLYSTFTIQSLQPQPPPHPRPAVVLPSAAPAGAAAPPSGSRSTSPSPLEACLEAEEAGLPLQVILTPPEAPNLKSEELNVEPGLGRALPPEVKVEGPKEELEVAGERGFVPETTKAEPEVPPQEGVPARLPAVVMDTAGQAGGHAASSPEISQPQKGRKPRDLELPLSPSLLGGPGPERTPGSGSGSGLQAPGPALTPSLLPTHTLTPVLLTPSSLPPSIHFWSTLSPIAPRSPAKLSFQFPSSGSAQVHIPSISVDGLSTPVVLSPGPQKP
Procedure, shortened: as §1

GABPA = biological target: T3, GABPA (Homo sapiens, UniProt Q06546 1-454)
T3 sequence: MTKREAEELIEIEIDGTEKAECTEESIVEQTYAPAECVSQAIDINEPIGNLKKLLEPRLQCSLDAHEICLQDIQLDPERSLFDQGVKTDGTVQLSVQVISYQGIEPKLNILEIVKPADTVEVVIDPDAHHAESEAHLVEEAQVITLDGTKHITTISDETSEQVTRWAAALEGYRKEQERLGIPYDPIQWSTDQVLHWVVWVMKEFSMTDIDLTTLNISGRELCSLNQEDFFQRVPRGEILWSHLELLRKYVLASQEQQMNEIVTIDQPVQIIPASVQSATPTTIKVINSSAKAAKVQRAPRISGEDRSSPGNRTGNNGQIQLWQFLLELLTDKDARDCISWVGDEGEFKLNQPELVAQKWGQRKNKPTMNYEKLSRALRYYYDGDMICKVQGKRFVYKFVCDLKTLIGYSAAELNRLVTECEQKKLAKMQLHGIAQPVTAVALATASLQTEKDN
Procedure, shortened: as §1

ERG = biological target: T4, ERG (Homo sapiens, UniProt P11308 1-479)
T4 sequence: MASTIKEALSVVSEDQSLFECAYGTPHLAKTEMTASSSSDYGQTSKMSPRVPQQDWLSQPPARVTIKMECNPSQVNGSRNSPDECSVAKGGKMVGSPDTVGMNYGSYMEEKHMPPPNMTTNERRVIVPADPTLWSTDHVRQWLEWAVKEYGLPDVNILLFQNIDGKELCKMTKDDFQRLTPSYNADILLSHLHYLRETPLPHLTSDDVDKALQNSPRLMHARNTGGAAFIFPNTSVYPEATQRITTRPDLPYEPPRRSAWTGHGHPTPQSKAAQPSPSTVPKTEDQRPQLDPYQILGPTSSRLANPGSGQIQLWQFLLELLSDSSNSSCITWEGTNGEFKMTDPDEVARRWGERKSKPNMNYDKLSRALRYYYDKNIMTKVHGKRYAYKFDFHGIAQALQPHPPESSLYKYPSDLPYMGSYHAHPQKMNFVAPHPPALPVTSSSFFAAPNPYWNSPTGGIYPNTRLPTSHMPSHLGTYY
Procedure, shortened: as §1

ELF1 = ELF1 (Homo sapiens, UniProt P32519 1-619)
ELF1, sequence (P32519 whole entry): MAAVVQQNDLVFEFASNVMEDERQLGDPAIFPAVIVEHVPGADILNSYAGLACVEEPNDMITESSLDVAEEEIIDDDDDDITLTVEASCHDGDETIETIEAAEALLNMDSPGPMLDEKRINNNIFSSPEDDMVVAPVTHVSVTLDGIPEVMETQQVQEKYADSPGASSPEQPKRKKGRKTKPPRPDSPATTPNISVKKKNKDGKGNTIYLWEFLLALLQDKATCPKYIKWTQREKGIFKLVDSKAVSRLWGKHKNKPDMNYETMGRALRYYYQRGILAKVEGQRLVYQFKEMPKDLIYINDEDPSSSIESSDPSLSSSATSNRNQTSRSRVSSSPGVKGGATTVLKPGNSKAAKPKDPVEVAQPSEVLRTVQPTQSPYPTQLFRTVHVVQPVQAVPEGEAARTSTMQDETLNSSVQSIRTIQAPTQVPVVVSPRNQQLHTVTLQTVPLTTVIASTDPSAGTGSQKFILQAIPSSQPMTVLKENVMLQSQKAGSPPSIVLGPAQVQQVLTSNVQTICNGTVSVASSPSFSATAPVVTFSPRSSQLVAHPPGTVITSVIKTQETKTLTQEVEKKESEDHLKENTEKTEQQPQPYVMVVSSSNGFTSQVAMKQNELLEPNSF
Procedure, shortened: as §1

EHF = biological target: T5, EHF (Homo sapiens, UniProt Q9NZC4 1-300)
T5 sequence: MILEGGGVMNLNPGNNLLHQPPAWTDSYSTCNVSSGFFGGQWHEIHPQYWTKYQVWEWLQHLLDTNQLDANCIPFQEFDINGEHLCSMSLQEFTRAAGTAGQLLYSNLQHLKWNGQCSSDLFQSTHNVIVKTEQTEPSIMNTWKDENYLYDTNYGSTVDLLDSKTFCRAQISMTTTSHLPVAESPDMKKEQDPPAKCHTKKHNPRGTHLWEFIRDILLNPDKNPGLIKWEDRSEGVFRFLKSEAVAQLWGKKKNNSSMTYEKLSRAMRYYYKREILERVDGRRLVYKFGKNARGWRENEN
Procedure, shortened: as §1

SPI1 = SPI1 (Homo sapiens, UniProt P17947 1-270)
Procedure, shortened: as §1

SPIB = SPIB (Homo sapiens, UniProt Q01892 1-262)
SPIB, sequence (Q01892 whole entry): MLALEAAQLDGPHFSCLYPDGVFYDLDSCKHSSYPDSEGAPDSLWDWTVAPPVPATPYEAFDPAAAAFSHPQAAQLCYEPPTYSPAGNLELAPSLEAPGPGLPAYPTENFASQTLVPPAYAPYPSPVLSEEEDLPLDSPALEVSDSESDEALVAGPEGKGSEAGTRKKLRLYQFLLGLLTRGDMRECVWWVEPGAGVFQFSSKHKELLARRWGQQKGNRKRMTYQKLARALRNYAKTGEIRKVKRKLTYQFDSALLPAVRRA
Procedure, shortened: as §1

ELK3 = biological target: T6, ELK3 (Homo sapiens, UniProt P41970 1-407)
T6 sequence: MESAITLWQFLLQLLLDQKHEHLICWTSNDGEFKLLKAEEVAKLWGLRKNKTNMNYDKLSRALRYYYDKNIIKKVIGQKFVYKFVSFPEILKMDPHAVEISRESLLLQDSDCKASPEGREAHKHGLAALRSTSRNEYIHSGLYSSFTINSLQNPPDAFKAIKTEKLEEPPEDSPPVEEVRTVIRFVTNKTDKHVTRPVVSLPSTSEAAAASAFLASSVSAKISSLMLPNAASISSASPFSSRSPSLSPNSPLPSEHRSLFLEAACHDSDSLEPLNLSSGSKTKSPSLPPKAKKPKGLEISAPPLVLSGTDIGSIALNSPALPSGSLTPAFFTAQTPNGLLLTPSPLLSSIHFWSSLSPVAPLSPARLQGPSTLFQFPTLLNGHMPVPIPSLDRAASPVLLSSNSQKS
Procedure, shortened: as §1

Sequence | binding signal (FLI1) | binding signal (ELK1) | binding signal (GABPA) | binding signal (ERG) | binding signal (ELF1) | binding signal (EHF) | binding signal (SPI1) | binding signal (SPIB) | binding signal (ELK3)
TTTGTG | 1.31 fold enrichment (6-mer frequency, TF over GST control) | 1.2 fold enrichment (6-mer frequency, TF over GST control) | 1.13 fold enrichment (6-mer frequency, TF over GST control) | 1.14 fold enrichment (6-mer frequency, TF over GST control) | 1.09 fold enrichment (6-mer frequency, TF over GST control) | 1.15 fold enrichment (6-mer frequency, TF over GST control) | 1.12 fold enrichment (6-mer frequency, TF over GST control) | 1.09 fold enrichment (6-mer frequency, TF over GST control) | 1.17 fold enrichment (6-mer frequency, TF over GST control)
GTCTTA | 1.1 fold enrichment (6-mer frequency, TF over GST control) | 1.14 fold enrichment (6-mer frequency, TF over GST control) | 1.08 fold enrichment (6-mer frequency, TF over GST control) | 1.06 fold enrichment (6-mer frequency, TF over GST control) | 1.11 fold enrichment (6-mer frequency, TF over GST control) | 1.08 fold enrichment (6-mer frequency, TF over GST control) | 1.14 fold enrichment (6-mer frequency, TF over GST control) | 1.14 fold enrichment (6-mer frequency, TF over GST control) | 1.06 fold enrichment (6-mer frequency, TF over GST control)
TCGCAC | 1.11 fold enrichment (6-mer frequency, TF over GST control) | 1.1 fold enrichment (6-mer frequency, TF over GST control) | 1.09 fold enrichment (6-mer frequency, TF over GST control) | 1.07 fold enrichment (6-mer frequency, TF over GST control) | 1.13 fold enrichment (6-mer frequency, TF over GST control) | 1.06 fold enrichment (6-mer frequency, TF over GST control) | 1.13 fold enrichment (6-mer frequency, TF over GST control) | 1.02 fold enrichment (6-mer frequency, TF over GST control) | 1.02 fold enrichment (6-mer frequency, TF over GST control)
GTTCCG | 1.81 fold enrichment (6-mer frequency, TF over GST control) | 2.02 fold enrichment (6-mer frequency, TF over GST control) | 1.64 fold enrichment (6-mer frequency, TF over GST control) | 1.95 fold enrichment (6-mer frequency, TF over GST control) | 1.78 fold enrichment (6-mer frequency, TF over GST control) | 2.05 fold enrichment (6-mer frequency, TF over GST control) | 2.19 fold enrichment (6-mer frequency, TF over GST control) | 2.15 fold enrichment (6-mer frequency, TF over GST control) | 1.71 fold enrichment (6-mer frequency, TF over GST control)
ATACGG | 1.19 fold enrichment (6-mer frequency, TF over GST control) | 1.16 fold enrichment (6-mer frequency, TF over GST control) | 1.17 fold enrichment (6-mer frequency, TF over GST control) | 1.23 fold enrichment (6-mer frequency, TF over GST control) | 1.19 fold enrichment (6-mer frequency, TF over GST control) | 1.2 fold enrichment (6-mer frequency, TF over GST control) | 1.31 fold enrichment (6-mer frequency, TF over GST control) | 1.23 fold enrichment (6-mer frequency, TF over GST control) | 1.23 fold enrichment (6-mer frequency, TF over GST control)
TTATAA | 1.21 fold enrichment (6-mer frequency, TF over GST control) | 1.16 fold enrichment (6-mer frequency, TF over GST control) | 1.15 fold enrichment (6-mer frequency, TF over GST control) | 1.14 fold enrichment (6-mer frequency, TF over GST control) | 1.14 fold enrichment (6-mer frequency, TF over GST control) | 1.16 fold enrichment (6-mer frequency, TF over GST control) | 1.16 fold enrichment (6-mer frequency, TF over GST control) | 1.2 fold enrichment (6-mer frequency, TF over GST control) | 1.33 fold enrichment (6-mer frequency, TF over GST control)
ACCGCT | 1.09 fold enrichment (6-mer frequency, TF over GST control) | 1.12 fold enrichment (6-mer frequency, TF over GST control) | 1.14 fold enrichment (6-mer frequency, TF over GST control) | 1.1 fold enrichment (6-mer frequency, TF over GST control) | 1.07 fold enrichment (6-mer frequency, TF over GST control) | 1.09 fold enrichment (6-mer frequency, TF over GST control) | 1.03 fold enrichment (6-mer frequency, TF over GST control) | 1.15 fold enrichment (6-mer frequency, TF over GST control) | 1.05 fold enrichment (6-mer frequency, TF over GST control)
